According to PubChem BioAssay (NCI):
Compounds without any hit were thinned out: in the full panel of roughly 79,000, 15% have a hit. Unmarked numbers belong to inactive results. Active and inactive are the calls of the source. Rule as the data show it: active = growth inhibition above about 70%; inactive = the rest.

Assays:
[1] = NCI Yeast Anticancer Drug Screen. Data for the rad50 strain (AID 155);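 also: 0% = growth of vehicle-only cultures of the same strain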; conditions: S. cerevisiae rad50 strain growth inhibition, active compounds read high
Summary of the method: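 Relative growth inhibition (compound vs vehicle) was measured in yeast with a defined repair-gene alteration.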

[2] = NCI Yeast Anticancer Drug Screen. Data for the mec2-1 strain (AID 157); conditions: S. cerevisiae mec2-1 strain, active compounds read high
Summary of the method: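 Growth inhibition is read against vehicle-treated controls after compound exposure of the mec2-1 yeast strain, which is defective in DNA damage repair or cell cycle control.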

[3] = NCI Yeast Anticancer Drug Screen. Data for the sgs1 mgt1 strain (AID 161);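 also: 0% = growth of cultures given vehicle only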; conditions: S. cerevisiae sgs1 mgt1 strain, active compounds read high
Summary of the method: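 Yeast cells carrying a defined DNA-repair defect were exposed to test compounds. Growth inhibition was measured relative to vehicle-treated controls.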

[4] = NCI Yeast Anticancer Drug Screen. Data for the cln2 rad14 strain (AID 165);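 also: 0% = growth equal to vehicle treated cultures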; conditions: S. cerevisiae cln2 rad14 strain, active compounds read high
Summary of the method: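 Growth inhibition, relative to vehicle-treated controls, is the read-out. The test organism is a yeast strain with defined genetic alterations, cln2 rad14.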

[5] = NCI Yeast Anticancer Drug Screen. Data for the bub3 strain (AID 167); conditions: S. cerevisiae bub3 mutant strain, active compounds read high
Summary of the method: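 Screening used yeast with an engineered genetic alteration affecting cell cycle control. Compound-exposed cultures were compared with vehicle cultures, and reduced growth was taken as inhibition.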

[6] = NCI Yeast Anticancer Drug Screen. Data for the mlh1 rad18 strain (AID 175); conditions: S. cerevisiae mlh1 rad18 strain growth inhibition, active compounds read high
Summary of the method: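 Cells of a genetically altered yeast strain, deficient in DNA damage repair, were treated with compound. Their growth was then compared with that of vehicle-treated cultures to give inhibition.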

[7] = at 5.0 µM (retest, dose inferred, filed as 0.5)
[8] = at 50.0 µM (retest, dose inferred, filed as 5.0)

O=c1c2cc3ccccc3cc2c(=O)n2n1CC=CC2
growth inhibition [1, 7]: 8%
growth inhibition [1, 8]: 39%
growth inhibition ([1]; at 50.0 µM): 74.2% (active)
growth inhibition [2, 7]: -1%
growth inhibition [2, 8]: 6%
growth inhibition ([2]; at 50.0 µM): 15.9%
growth inhibition [3, 7]: 9%
growth inhibition [3, 8]: 18%
growth inhibition ([3]; at 50.0 µM): 22%
growth inhibition [4, 7]: 4%
growth inhibition [4, 8]: 10%
growth inhibition ([4]; at 50.0 µM): 26.8%
growth inhibition [5, 7]: 2%
growth inhibition [5, 8]: -1%
growth inhibition ([5]; at 50.0 µM): -0.8%
growth inhibition [6, 7]: 25%
growth inhibition [6, 8]: 46%
growth inhibition ([6]; at 50.0 µM): 10.8%

CCOC(=O)Nc1cc(NC(C)/C(=N/O)c2ccccc2)c([N+](=O)[O-])c(N)n1 (configuration not stated)
growth inhibition [1, 7]: -18%
growth inhibition [1, 8]: 97% (active)
growth inhibition ([1]; at 50.0 µM): 42.6%
growth inhibition [2, 7]: -5%
growth inhibition [2, 8]: 47%
growth inhibition ([2]; at 50.0 µM): 59.5%
growth inhibition [3, 7]: 1%
growth inhibition [3, 8]: 69%
growth inhibition ([3]; at 50.0 µM): 47.5%
growth inhibition [4, 7]: -21%
growth inhibition [4, 8]: 98% (active)
growth inhibition ([4]; at 50.0 µM): 24.9%
growth inhibition [5, 7]: -10%
growth inhibition [5, 8]: 87% (active)
growth inhibition ([5]; at 50.0 µM): 62.1%
growth inhibition [6, 7]: -5%
growth inhibition [6, 8]: 82% (active)
growth inhibition ([6]; at 50.0 µM): 44.2%

CN(C)c1ccc(/C=C/C(=O)c2ccc([N+](=O)[O-])cc2)cc1
growth inhibition [1, 7]: 38%
growth inhibition [1, 8]: 48%
growth inhibition ([1]; at 50.0 µM): -21.7%
growth inhibition [2, 7]: 45%
growth inhibition [2, 8]: 42%
growth inhibition ([2]; at 50.0 µM): -16%
growth inhibition [3, 7]: -9%
growth inhibition [3, 8]: 24%
growth inhibition ([3]; at 50.0 µM): -16.7%
growth inhibition [4, 7]: 24%
growth inhibition [4, 8]: 41%
growth inhibition ([4]; at 50.0 µM): -4.5%
growth inhibition [5, 7]: 21%
growth inhibition [5, 8]: 23%
growth inhibition ([5]; at 50.0 µM): -13.4%
growth inhibition [6, 7]: 34%
growth inhibition [6, 8]: 45%
growth inhibition ([6]; at 50.0 µM): -47.2%

COC(=O)N1C2C=CC(=O)C(C=C2)N1C(=O)OC (configuration not stated)
growth inhibition [1, 7]: -3%
growth inhibition [1, 8]: 30%
growth inhibition ([1]; at 50.0 µM): 33.9%
growth inhibition [2, 7]: 2%
growth inhibition [2, 8]: 38%
growth inhibition ([2]; at 50.0 µM): 53.2%
growth inhibition [3, 7]: 0%
growth inhibition [3, 8]: 58%
growth inhibition ([3]; at 50.0 µM): 47%
growth inhibition [4, 7]: 1%
growth inhibition [4, 8]: 23%
growth inhibition ([4]; at 50.0 µM): 36.4%
growth inhibition [5, 7]: -1%
growth inhibition [5, 8]: 34%
growth inhibition ([5]; at 50.0 µM): 60.6%
growth inhibition [6, 7]: 18%
growth inhibition [6, 8]: 79% (active)
growth inhibition ([6]; at 50.0 µM): 85% (active)

CCCCCCCCCCCC(=O)NN
growth inhibition [1, 7]: 14%
growth inhibition [1, 8]: 82% (active)
growth inhibition ([1]; at 50.0 µM): 97.4% (active)
growth inhibition [2, 7]: 12%
growth inhibition [2, 8]: 43%
growth inhibition ([2]; at 50.0 µM): 97.6% (active)
growth inhibition [3, 7]: 6%
growth inhibition [3, 8]: 68%
growth inhibition ([3]; at 50.0 µM): 98% (active)
growth inhibition [4, 7]: -3%
growth inhibition [4, 8]: 65%
growth inhibition ([4]; at 50.0 µM): 97% (active)
growth inhibition [5, 7]: 22%
growth inhibition [5, 8]: 52%
growth inhibition ([5]; at 50.0 µM): 95.3% (active)
growth inhibition [6, 7]: 8%
growth inhibition [6, 8]: 82% (active)
growth inhibition ([6]; at 50.0 µM): 97.8% (active)

O=c1cc(-c2ccccc2)oc(-c2ccccc2)c1
growth inhibition [1, 7]: -152%
growth inhibition [1, 8]: -105%
growth inhibition ([1]; at 50.0 µM): 82.4% (active)
growth inhibition [2, 7]: -55%
growth inhibition [2, 8]: -50%
growth inhibition ([2]; at 50.0 µM): 19.4%
growth inhibition [3, 7]: -71%
growth inhibition [3, 8]: -59%
growth inhibition ([3]; at 50.0 µM): 11%
growth inhibition [4, 7]: -68%
growth inhibition [4, 8]: -82%
growth inhibition ([4]; at 50.0 µM): -20.1%
growth inhibition [5, 7]: -68%
growth inhibition [5, 8]: -56%
growth inhibition ([5]; at 50.0 µM): 20%
growth inhibition [6, 7]: -123%
growth inhibition [6, 8]: -103%
growth inhibition ([6]; at 50.0 µM): 43.6%

COc1ccc(C(=O)CCc2c[nH]c3ccccc23)c(O)c1
growth inhibition [1, 7]: 2%
growth inhibition [1, 8]: 43%
growth inhibition ([1]; at 50.0 µM): -1.85%
growth inhibition [2, 7]: -9%
growth inhibition [2, 8]: 22%
growth inhibition ([2]; at 50.0 µM): 13.8%
growth inhibition [3, 7]: 11%
growth inhibition [3, 8]: 46%
growth inhibition ([3]; at 50.0 µM): 36%
growth inhibition [4, 7]: 22%
growth inhibition [4, 8]: 72% (active)
growth inhibition ([4]; at 50.0 µM): 14.2%
growth inhibition [5, 7]: 12%
growth inhibition [5, 8]: 79% (active)
growth inhibition ([5]; at 50.0 µM): 23.5%
growth inhibition [6, 7]: -9%
growth inhibition [6, 8]: 79% (active)
growth inhibition ([6]; at 50.0 µM): -13.3%

Cc1nc(-c2cccc(Cl)c2)oc1-c1ccccc1
growth inhibition [1, 7]: 2%
growth inhibition [1, 8]: 78% (active)
growth inhibition ([1]; at 50.0 µM): 28.4%
growth inhibition [2, 7]: 8%
growth inhibition [2, 8]: 78% (active)
growth inhibition ([2]; at 50.0 µM): 27.8%
growth inhibition [3, 7]: 17%
growth inhibition [3, 8]: 85% (active)
growth inhibition ([3]; at 50.0 µM): 40.2%
growth inhibition [4, 7]: 1%
growth inhibition [4, 8]: 80% (active)
growth inhibition ([4]; at 50.0 µM): 53.4%
growth inhibition [5, 7]: -3%
growth inhibition [5, 8]: 76% (active)
growth inhibition ([5]; at 50.0 µM): 47.8%
growth inhibition [6, 7]: 4%
growth inhibition [6, 8]: 76% (active)
growth inhibition ([6]; at 50.0 µM): 58.5%

COc1cccc2c1S(=O)(=O)C(c1ccccc1)=CC2=O
growth inhibition [1, 7]: 45%
growth inhibition [1, 8]: 99% (active)
growth inhibition ([1]; at 50.0 µM): 99.5% (active)
growth inhibition [2, 7]: 48%
growth inhibition [2, 8]: 99% (active)
growth inhibition ([2]; at 50.0 µM): 99.2% (active)
growth inhibition [3, 7]: 55%
growth inhibition [3, 8]: 99% (active)
growth inhibition ([3]; at 50.0 µM): 99.4% (active)
growth inhibition [4, 7]: 12%
growth inhibition [4, 8]: 98% (active)
growth inhibition ([4]; at 50.0 µM): 98.7% (active)
growth inhibition [5, 7]: 58%
growth inhibition [5, 8]: 97% (active)
growth inhibition ([5]; at 50.0 µM): 99.7% (active)
growth inhibition [6, 7]: 69%
growth inhibition [6, 8]: 99% (active)
growth inhibition ([6]; at 50.0 µM): 99.5% (active)
